Here are results for 20 compounds from PubChem BioAssay AID624252 (National Center for Advancing Translational Sciences (NCATS), 2012).

The other results are listed elsewhere or left out. Entries that show only a call come without a potency. Records with an inconclusive call do not appear. Calls of active or inactive are those of the source. The call rests on the fitted dose curve; in most records, active means well fitted cell-killing curve with a large enough effect; inconclusive means small, poorly fitted or top-dose-only effect; inactive means flat fitted curve, though single readings scatter.
Potency means the concentration at half of the fitted maximal effect.

A short description of the experiment: qHTS screen for small molecules that inhibit ELG1-dependent DNA repair: Hit Confirmation with Unstimulated Viability Assay.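 Further: compound exposure lasted 16 hours before reading; nearly all actives have a fitted effect of over 55% in size.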 The following applies: cell viability counter-screen, luminescence; series mostly up to 45.9 µM. The source says:
Cancer cells divide rapidly compared to normal cells in the body. During cell division, cancer cells need to duplicate their genome by DNA replication. The failure of genome duplication leads to cancer cells' death. Therefore, inhibitors of DNA replication could specifically kill cancer cells. Based on this concept, many chemotherapeutic agents were developed and have been used to treat cancer patients. However, there are a limited number of agents available in the clinical setting, and some of those that do exist have low efficacy and severe side effects. Therefore, if we can find the compounds that effectively block DNA replication either by directly damaging DNA or by inhibiting other cellular mechanisms, the options for cancer treatment will be broadened. With this in mind, we developed a quantitative high-throughput ELG1-luciferase reporter gene assay. Small molecules that specifically block ELG1 function in response to DNA damage can be identified by monitoring the suppression of luciferase activity. Since ELG1 defines a pathway for repairing DNA damage, agents blocking ELG1 function can be used to sensitize cancer cells to chemotherapeutic agents whose mechanism of action involves the induction of DNA damage.
NIH Molecular Libraries Probe Production Network [MLPCN]
NIH Chemical Genomics Center [NCGC]
Assay Provider: Kyungjae Myung, NHGRI, NIH
For genotoxicity screening, 2,000 cells in 4 uL/well were dispensed into white, solid-bottom 1536-well plates using a solenoid-based dispenser. 23 nL compound or DMSO vehicle were added by a pin tool, the plates were incubated 16 hr at 37 °C and 5% CO2. 5 ul ONE-Glo (Promega) was then added to each plate and following a 30 min incubation at room temperature, luciferase activity was quantified on a ViewLux CCD-based plate reader.
With `CN(C)c1ccnc2sc3c(=O)n(Cc4ccccc4)cnc3c12`, the Potency result is “inactive”. Next, `COc1ccc(NC(C)=O)cc1NC(=O)CN1CCN(C2c3ccccc3-c3ccccc32)CC1`: “inactive”. On to `NC(=O)c1sc2nc3c(c(-c4ccccc4)c2c1N)CCC3`, for which the Potency entry was “inactive”. The same measure for `COc1ccc(-c2nn(-c3ccccc3)cc2/C=C\C(=O)N2CCOCC2)cc1[N+](=O)[O-]`: “inactive”; for `Cc1ccc(C)c(S(=O)(=O)N2CCN(c3ncnc4sccc34)CC2)c1`: 6.28 µM (active). Consider `CN(CC1CCCO1)S(=O)(=O)c1ccc(C(=O)Nc2ccc(F)cc2)cc1` (stereo not given), for which the Potency result is “inactive”. Turning to `OCCCNc1nccc(-c2cc(Nc3cccc(Cl)c3)ncn2)n1`, the Potency was 9.97 µM (active). The same measure for `CCc1ccc(N(CC)c2ncnc3nc[nH]c23)cc1`: “inactive”. Next, `Cc1ccc(Nc2nc(N3CCOCC3)nc(N3CCOCC3)n2)cc1Cl`: “inactive”; `O=C(Nn1c(SCc2ccc([N+](=O)[O-])cc2)nc2ccccc2c1=O)c1ccc(F)cc1`: “inactive”; `Cc1ccccc1NC(=O)CSc1nc2ccc(Nc3nc(N4CCOCC4)nc(N4CCOCC4)n3)cc2s1`: “inactive”. Next, `CC(=O)N1CCc2cc(Br)cc(S(=O)(=O)CCC(=O)Nc3c(C)n(C)n(-c4ccccc4)c3=O)c21`: “inactive”; `CC(=O)c1c(C)n(-c2ccc(C)cc2)c2ccc(O)cc12`: “inactive”. Consider `Cc1nnc(N/N=C/c2ccccn2)[nH]c1=O`, for which the Potency result was “inactive”. `Nc1nnc(SCC(=O)Nc2ccc3nc(SCC(=O)Nc4ccccc4)sc3c2)s1`: the Potency result was “inactive”.

On to `COc1ccc(NC(=O)C2CCC(CNc3c(N4CCCCC4)c(=O)c3=O)CC2)c(OC)c1` (stereo not given), for which the Potency was 25 µM (active).

On to `COc1ccc(-c2cc(C(=O)N(C)CC(=O)Nc3ccccc3Cl)c3ccccc3n2)cc1OC`, for which the Potency entry was “inactive”.

As for `CS(=O)c1ccc(/C=C2\C=Cc3ccccc32)cc1` (stereo not given), the Potency entry is “inactive”. As for `CS(=O)(=O)c1ccc2nc(NC(=O)C3CCCCC3)sc2c1`, the Potency entry was “inactive”. Next, `CC12CCC(C(=O)N3CCN(c4ncccn4)CC3)(c3nc4ccccc4nc31)C2(C)C` (stereo not given): “inactive”.
